Records with an inconclusive call do not appear. A call without a number means that no potency is given here. Activity calls are given as the source filed them. Calls come from the whole dose curve; as a rule, active = well fitted inhibition curve with a large enough effect; inconclusive = small, poorly fitted or top-dose-only effect; inactive = no such curve, though single readings can be large or run the other way.
Test: NS1 protein of Zika virus - qHTS assay to identify small molecule inhibitors in human HEK 293 cells (AID 1347053); note: nearly all actives have a fitted effect of over 55% in size
Details: HEK293 ZIKV MR766 infection, NS1 TR-FRET, 24 h; series mostly up to 46.1 µM
Procedure, shortened: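 In this cell-based screen, HEK 293 cultures received compound for one hour before Zika MR766 at MOI = 0.5. NS1 was quantified 24 hours later by TR-FRET, normalized to virus-free wells and infected wells.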

SMILES	Potency
CCCn1c(=O)c2[nH]c(-c3ccc(S(=O)(=O)O)cc3)nc2n(CCC)c1=O	inactive
NC(=Nc1ccccc1)NC(=O)c1nc(Cl)c(N)nc1N	inactive
CC(C)(C)c1cc(/C=C(\C#N)C(N)=S)cc(C(C)(C)C)c1O	inactive
CC#CCOC(=O)c1c(C)nc2sc3c(c2c1N)CCC(O)C3 (stereo not drawn)	inactive
Nc1ccc2c3c(cccc13)C(=O)NC2=O	inactive
N=C(N)SCCc1cnc[nH]1	inactive
O=c1cc(-c2ccccc2)[nH]c2nc(Cl)ccc12	inactive
C[C@H](O)C(=O)C1=Nc2c(nc(N)[nH]c2=O)NC1	inactive
CC[C@@H]1Cc2cc(O)ccc2C2=C1c1ccc(O)cc1C[C@H]2CC	inactive
CN(C)S(=O)(=O)c1ccc2c(c1)/C(=C/c1cc3c([nH]1)CCCC3)C(=O)N2	inactive
O=C(O)CCC(=O)N1CCCC1C(=O)O (stereo not drawn)	inactive
Cn1c(=O)c2[nH]c(-c3ccc(S(=O)(=O)O)cc3)nc2n(C)c1=O	inactive
Cn1cc(C(F)(F)F)nc1-c1ccc(OCC(O)CNCCOc2ccc(O)c(C(N)=O)c2)cc1 (stereo not drawn)	inactive
COc1ccc2c(c1)CCC1C2CC[C@@]2(C)C1CC[C@@H]2NCCCCCCN1C(=O)C=CC1=O (stereo partly drawn)	inactive
Nc1ccc(-c2nc3ccc(-c4nc5ccc(N)cc5[nH]4)cc3[nH]2)cc1	inactive
NS(=O)(=O)c1cccc2c1c([N+](=O)[O-])cc1nc(O)c(O)nc12	inactive
CCCCCCCCCCCCCCCCCCOC[C@H](COP(=O)([O-])OCC[N+](C)(C)C)OC	inactive
O=C1NC(=O)c2cc(Nc3ccccc3)c(Nc3ccccc3)cc21	inactive
